Several values for one entry are separate records, joined by “and”; a condition that tells them apart may be missing. Equal values may be shown once. Where a name gives a salt, the structure may show the parent alone.
Legend:
Assay in all cases: cell viability relative to vehicle control; higher = less cytotoxic
Details in all cases: 10 µM
[1] = test system: K562
Summary of the method: (§1)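 Screening covered the Selleck bioactive, kinase and epigenetic probe libraries, less identity-inconsistent compounds, on CRISPR-edited mutant clones and isogenic wild-type clones of four leukaemia lines. Cells, at 2000 per well in 50 µL medium, received a single 10 µM acoustically dispensed dose. After 48 h the supernatant was removed and CellTiter-Glo luminescence was read. Viability was analysed in Genedata Screener as percent of the on-plate vehicle control.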

[2] = test system: MARIMO
Summary of the method: as §1

[3] = test system: MOLM14
Summary of the method: as §1

[4] = test system: OCI-AML2
Summary of the method: as §1

| SMILES | cell viability ([1]; SRSF2 genotype: SRSF2 P95H/wt) | cell viability ([1]; SRSF2 genotype: SRSF2 wt/wt) | cell viability ([2]; SRSF2 genotype: SRSF2 P95H/wt) | cell viability ([2]; SRSF2 genotype: SRSF2 wt/wt) | cell viability ([3]; SRSF2 genotype: SRSF2 P95H/wt) | cell viability ([3]; SRSF2 genotype: SRSF2 wt/wt) | cell viability ([4]; SRSF2 genotype: P95H/wt) | cell viability ([4]; SRSF2 genotype: wt/wt) |
| --- | --- | --- | --- | --- | --- | --- | --- | --- |
| Cc1ncc(CO)c(CO)c1O [Pyridoxine hydrochloride] | 104% and 103% | 111% | 104% | 112% | 105% | 110% | 104% | 96.7% |
| CCCc1nn(C)c2c(=O)[nH]c(-c3cc(S(=O)(=O)N4CCN(C)CC4)ccc3OCC)nc12 [Sildenafil citrate] | 100% and 106% | 103% | 106% | 108% | 108% | 111% | 118% | 109% |
| CCCCCCCCCCCCCC(=O)OCC(COC(=O)CCCCCCCCCCCCC)OC(=O)CCCCCCCCCCCCC [Tritetradecanoin] | 107% and 104% | 103% | 100% | 107% | 101% | 102% | 102% | 107% |
| CCN(CC)CCOC(=O)c1ccc(N)cc1Cl [Chloroprocaine HCl] | 95.2% and 93.5% | 97.1% | 103% | 115% | 98% | 99.3% | 90.7% | 113% |
| COc1cc2nc(N(C)CCCNC(=O)C3CCCO3)nc(N)c2cc1OC (configuration not stated) [Alfuzosin hydrochloride (Uroxatral)] | 97% and 98.6% | 95.3% | 91.3% | 98.1% | 96.7% | 97.5% | 90.7% | 103% |
| Cc1nc2c(O)cccc2c(=O)[nH]1 | 94.6% and 99.4% | 114% | 99.4% | 93.8% | 95.6% | 101% | 94.2% | 108% |
| COc1cc2nccc(Oc3ccc(NC(=O)c4cn(C(C)C)c(=O)n(-c5ccc(F)cc5)c4=O)cc3F)c2cc1OC | 30.1% and 27.1% | 48.2% | 102% | 102% | 27.7% | 43.7% | 70.4% | 80.4% |
| O=C(/C=C/c1ccc(O)c(O)c1)O[C@@H]1C[C@](O)(C(=O)O)C[C@@H](O)[C@H]1O [Chlorogenic acid] | 102% and 109% | 99.4% | 99.4% | 108% | 104% | 102% | 99% | 102% |
| C=C1/C(=C\C=C2/CCC[C@]3(C)[C@@H]([C@H](C)/C=C/[C@@H](O)C4CC4)CC[C@@H]23)C[C@@H](O)C[C@@H]1O [Calcipotriene] | 75.3% and 84.2% | 79.8% | 65% | 65.3% | 66.8% | 63.6% | 79.2% | 96.1% |
| CCCCOc1ccc(C(=O)Nc2ccc(F)cc2F)cc1 | 91% and 91.9% | 91.8% | 75.4% | 88.6% | 100% | 110% | 85.7% | 92.8% |
| O=C(O)c1ccc(-c2ccc(C=C3SC(=S)N(Cc4ccccc4)C3=O)o2)cc1 [Leukadherin-1] | 89.1% and 83.5% | 82.9% | 85.4% | 96.4% | 82.3% | 91.9% | 89% | 112% |
| O.O=C([O-])c1ncccc1O.O=C([O-])c1ncccc1[O-].[H+].[O]=[V][OH] [VO-Ohpic trihydrate] | 100% and 92.1% | 95.5% | 106% | 102% | 122% | 110% | 121% | 119% |
| Cc1noc(C)c1-c1ccc(-c2cc(C(N)=O)c(NC(N)=O)s2)c(O[C@H]2CCNC2)c1 | 101% | 93.8% | 94.9% | 103% | 89.5% | 99.7% | 101% | 105% |
| CN(C)C/C=C/C(=O)Nc1cc2c(Nc3ccc(F)c(Cl)c3)ncnc2cc1O[C@H]1CCOC1 [Afatinib (BIBW2992)] | 8.97% and 5.94% | 6.24% | 1.96% | 1.37% | 0.03% | 0.04% | 0.06% | 0.13% |
| CC(C(=O)O)c1ccc2c(c1)Cc1cccnc1O2 (configuration not stated) [Pranoprofen] | 105% and 106% | 110% | 110% | 107% | 102% | 105% | 112% | 106% |
| CC(C)Nc1cc(-c2c[nH]c(C(=O)N[C@H](CO)c3cccc(Cl)c3)c2)c(Cl)cn1 | 73.3% and 90.4% | 81.5% | 37.9% | 40% | 48.8% | 34.9% | 41.8% | 37.6% |
| COc1cccc(-c2cc(=O)c3ccccc3o2)c1N | 95.9% and 95.1% | 95.6% | 69.9% | 61.9% | 99.5% | 109% | 73.1% | 58% |
| CC1OC(OC2C(CO)OC(OCC3OC(OC(=O)C45CCC(C)(C)CC4C4=CCC6C7(C)CCC(OC8OCC(O)C(O)C8OC8OC(C)C(O)C(O)C8O)C(C)(CO)C7CCC6(C)C4(C)CC5)C(O)C(O)C3O)C(O)C2O)C(O)C(O)C1O (configuration not stated) [Hederacoside C] | 101% and 93% | 95.3% | 96.9% | 101% | 97.3% | 98% | 93.5% | 106% |
| O=C(/C=C/n1cnc(-c2cc(C(F)(F)F)cc(C(F)(F)F)c2)n1)N1CC(F)(F)C1 | 27.6% and 15.9% | 11.8% | 35.7% | 36.6% | 2.44% | 1.55% | 1.41% | 2.6% |
| Cn1sc(=O)n(Cc2ccccc2)c1=O | 0.36% and 9.05% | 0.35% | 0.8% | 0.14% | 0.12% | 0.54% | 0.07% | 0.09% |

| SMILES | cell viability ([1]; SRSF2 genotype: SRSF2 P95H/wt) | cell viability ([1]; SRSF2 genotype: SRSF2 wt/wt) | cell viability ([2]; SRSF2 genotype: SRSF2 P95H/wt) | cell viability ([2]; SRSF2 genotype: SRSF2 wt/wt) | cell viability ([3]; SRSF2 genotype: SRSF2 P95H/wt) | cell viability ([3]; SRSF2 genotype: SRSF2 wt/wt) | cell viability ([4]; SRSF2 genotype: P95H/wt) | cell viability ([4]; SRSF2 genotype: wt/wt) |
| --- | --- | --- | --- | --- | --- | --- | --- | --- |
| Cc1ccc(C(=O)N(CCCN)[C@@H](c2oc3cc(Cl)ccc3c(=O)c2Cc2ccccc2)C(C)C)cc1 | 0.65% and 0.76% | 0.52% | 0.39% | 0.45% | 0.45% | 0.45% | 0.35% | 0.4% |
| CO/N=C(\C(=O)N[C@@H]1C(=O)N2C(C(=O)O)=C(Cn3ccc(=N)n3CCO)CS[C@H]12)c1csc(N)n1 [Cefoselis sulfate] | 95.5% and 104% | 94% | 92.6% | 98% | 100% | 101% | 103% | 96.8% |
| CCOC(=O)C1=C(C)NC(=S)NC1c1cccc(O)c1 (configuration not stated) [Monastrol] | 106% and 97.8% | 103% | 103% | 99.4% | 105% | 103% | 101% | 102% |
| C[C@H]1c2cccc(O)c2C(O)=C2C(=O)[C@]3(O)C(O)=C(C(N)=O)C(=O)[C@@H](N(C)C)[C@@H]3[C@@H](O)[C@@H]21 [Doxycycline] | 82.7% and 74.8% | 79.9% | 91.8% | 91.3% | 102% | 99.5% | 88.2% | 96.2% |
| NC(=O)c1ccccn1 [Picolinamide] | 104% and 95.8% | 100% | 103% | 108% | 101% | 106% | 92.7% | 110% |
| C#C[C@]1(O)CC[C@H]2[C@@H]3CCc4cc(O)ccc4[C@H]3CC[C@@]21C [Ethinyl Estradiol] | 71.9% and 69.8% | 65% | 70.1% | 70% | 82.4% | 98.8% | 79.3% | 79.7% |
| O=C1NC(=O)C(c2ccccc2)(c2ccccc2)N1 [Phenytoin (Lepitoin)] | 98.1% and 111% | 99.6% | 107% | 103% | 100% | 103% | 105% | 91.6% |
| COc1cccc2c1C(=O)c1c(O)c3c(c(O)c1C2=O)C[C@@](O)(C(=O)CO)C[C@@H]3O[C@H]1C[C@H](N)[C@@H](O)[C@H](C)O1 [Epirubicin Hydrochloride] | 4.6% and 11.6% | 7.29% | 4.26% | 2.14% | 1.38% | 0.76% | 1.59% | 11.3% |
| Fc1ccc(Cl)cc1-c1nc(Nc2ccncc2)c2nccnc2n1 | 86.8% and 88.9% | 79.9% | 92.1% | 104% | 108% | 96% | 104% | 103% |
| COc1cc2c(c(OC)c1OC)-c1c(cc3c(c1OC)OCO3)CC(C)C(C)C2 (configuration not stated) [Schisandrin B] | 76.4% and 76% | 74.8% | 71.8% | 86% | 73% | 76.2% | 90.8% | 84.9% |
| COc1ccc(S(=O)(=O)N(CCO)c2ccccc2CN(C)C/C=C/c2ccc(Cl)cc2)cc1 [KN-93 Phosphate] | 38.5% and 44% | 51.6% | 33.5% | 27.9% | 45.5% | 41.8% | 35.6% | 33.4% |
| CNC(=C[N+](=O)[O-])NCCSCc1csc(CN(C)C)n1 [Nizatidine] | 106% and 107% | 102% | 101% | 107% | 103% | 101% | 92.9% | 108% |
| CCN(CC)CC(O)CNc1ccc(NCC2CO2)c2c1C(=O)c1ccccc1C2=O (configuration not stated) | 1.64% and 0.64% | 3.62% | 1.76% | 2.11% | 2.26% | 0.31% | 0.66% | 0.95% |
| O=C(Nc1ccc2c(O)cc(S(=O)(=O)O)cc2c1)Nc1ccc2c(O)cc(S(=O)(=O)O)cc2c1 [AMI-1, free acid] | 105% and 92.6% | 109% | 100% | 110% | 103% | 108% | 109% | 112% |
| CN(C)C(=O)c1cc2cnc(Nc3ccc(N4CCNCC4)cn3)nc2n1C1CCCC1 [Ribociclib (LEE011)] | 96.4% and 111% | 110% | 68% | 64.7% | 54.2% | 46% | 62% | 57% |
| CN(C)C(=O)Nc1cccc(-c2ccc(N(C)C)cc2)c1 [Atglistatin] | 90.1% and 82.6% | 91.3% | 91.4% | 99.9% | 96.8% | 92.4% | 92.7% | 89.2% |
| O=C1OC(C(O)CO)C([O-])=C1O.[Na+] (configuration not stated) [Sodium erythorbate] | 104% and 106% | 114% | 106% | 107% | 102% | 110% | 114% | 119% |
| Cc1cccc2c3c(ccc12)C1=C(C(=O)C3=O)[C@@H](C)CO1 [Dihydrotanshinone I] | 3.54% and 3.11% | 2.64% | 7.76% | 7.12% | 0.56% | 0.4% | 0.43% | 2.86% |
| CC(C)Oc1ccc(-c2nc(-c3cccc4c3CC[C@@H]4NCCO)no2)cc1C#N [Ozanimod (RPC1063)] | 34% and 30.5% | 30.6% | 27.3% | 32.2% | 38.6% | 40.5% | 29% | 34.4% |
